An excerpt weighted towards active compounds, which were near 19% of everything screened.
DT40 TDP1 no CPT = qHTS for Inhibitors of human tyrosyl-DNA phosphodiesterase 1 (TDP1): qHTS in cells in absence of CPT | DT40 Tdp1-/- hTDP1 cells, no CPT, ATP luminescence, 48 h | Potency, µM (series often up to 46.2 µM), inactives show at the highest dose activity change, negative = growth inhibition, hits mostly inhibitors | actives 15% (n = 420,000) | AID 686978, 2013; note: nearly all actives have a fitted effect of over 55% in size
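A cellular qHTS used chicken DT40 cells lacking endogenous Tdp1 but carrying stably transfected human TDP1. Compounds were applied without camptothecin, and cell growth kinetics were judged by ATP-dependent luminescence after ≥48 hr.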
HT1080-NT tox = kills 2HG-producing HT-1080-NT fibrosarcoma cells; Potency, µM (highest dose often 46.1 µM), for inactives: at the highest dose activity, negative = less viability, usual class: cytotoxic; actives 1.6% (n = 360,000); HT-1080-NT fibrosarcoma viability, CellTiter-Glo ATP luminescence, 48 h;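 note: NT is the 2HG producing partner of a matched IDH1 knockdown line; 0% = DMSO-treated cells and -100% = media-only wells without cells; nearly all actives have a fitted effect of over 55% in size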
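Compounds were tested in concentration-response format on HT-1080-NT cells for 48 hours at 37 degrees C. Cell viability came from CellTiter-Glo luminescence; curves were classified by r2, response magnitude and activity.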
HT1080 IDH1KD tx = kills HT-1080 cells with IDH1 knockdown; HT-1080 IDH1 knockdown viability, ATP luminescence, 48 h; Potency, µM (highest dose often 46.1 µM), for the others: at the highest dose activity, negative = toxicity, most hits filed as cytotoxic; actives 2% (n = 360,000);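 note: 0% = DMSO wells and -100% = cell-free medium wells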
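CellTiter-Glo luminescence after 48 h compound exposure at 37 degrees C of IDH1-knockdown HT-1080 cells in 5% FBS RPMI. %Activity scaled between DMSO wells and cell-free media wells, with curves fitted and assigned curve classes.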
KB-3-1 tox = kills parental KB-3-1 adenocarcinoma cells; KB-3-1 viability, CellTiter-Glo ATP luminescence, 72 h; Potency, µM (series often up to 46.1 µM), usual class: cytotoxic; actives 1.4% (n = 400,000); note: nearly all actives have a fitted effect of over 60% in size
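Cytotoxicity measured as CellTiter-Glo luminescence after 72 h at 37 C. Compound titrations were pinned onto drug-naive KB-3-1 parental adenocarcinoma cells grown in DMEM with 10% FBS, and normalized data fitted to concentration-response curves.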
KB-V1 MDR tox = kills drug-selected multidrug resistant KB-V1 cells; AID 1347076; Potency, µM (highest dose often 46.1 µM), actives largely listed as cytotoxic; KB-V1 MDR cells viability, CellTiter-Glo, 72 h; actives 3.4% (n = 400,000); note: nearly all actives have a fitted effect of over 60% in size
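KB-V1 cells (P-gp-expressing MDR subline of KB-3-1) in phenol-red-free DMEM with 10% FBS were exposed to library compounds over a concentration series for 72 h at 37 degrees C. Viability read by CellTiter-Glo luminescence; concentration-effect curves fitted after normalization.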
DT40 TDP1 CPT = DT40-hTDP1 cell growth loss with CPT; actives 12% (n = 420,000); AID 686979; Potency, µM (series often up to 46.2 µM), inactives show at the highest dose activity change, negative = growth inhibition, hits mostly inhibitors; chicken DT40 Tdp1-/-;hTDP1 cells + 20 nM CPT, ATP luminescence, 48 h; note: nearly all actives have a fitted effect of over 55% in size
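Chicken DT40 Tdp1-/- cells stably complemented with human TDP1 were seeded at 400 cells/well in medium containing 20 nM camptothecin, exposed to pin-transferred compounds, and grown at 37 °C for at least 48 hr. Viability was read as ATP luminescence.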
Active calls of the source: *; i = inactive; ? = inconclusive; nt = not tested or not shown; [ ] = another dose, or the depositor's remark. Calls come from the whole dose curve; as a rule, active = well fitted curve in the direction sought with a large enough effect; inconclusive = small, poorly fitted or top-dose-only effect, or another doubt; inactive = no such curve, though single readings can be large; an effect the other way counts as inactive or inconclusive. Unless noted, % is set by controls: 0 for no effect and ±100 for the full control effect; potency is the fitted concentration of half-maximal effect.

SMILES	DT40 TDP1 no CPT	HT1080-NT tox	HT1080 IDH1KD tx	KB-3-1 tox	KB-V1 MDR tox	DT40 TDP1 CPT
CCc1ccccc1NC(=O)Nc1ccc2c(c1)N(CC)C(=O)c1ccccc1S2	14.6µM*	nt	nt	nt	nt	8.2µM*
N#Cc1c2c(c(NCc3cccnc3)n3c1nc1ccccc13)CCC2	-7.7%	-9.4%	-3.2%	i	i	-5.5%
CCc1nn(C(CC)C(=O)NCC(C)c2ccccc2)c(=O)c2cc3occc3n12 (stereo unspecified)	-26.8%	-7.5%	3.2%	i	i	?
COCCn1c(-c2ccccc2)c(C)n2c3c(=O)n(C)c(=O)n(C)c3nc12	nt	nt	nt	i	?	nt
Cc1ccc(C(C)C)cc1S(=O)(=O)Nc1cccnc1	-2.5%	2.8%	1.7%	i	i	5.3%
CCn1cc(CN2CCCC(CNS(=O)(=O)c3cccc4cccnc34)C2)cn1 (stereo unspecified)	-4.3%	-2.8%	5.2%	i	i	-5.6%
Cc1ccc(S(=O)(=O)n2nc(C)c(Br)c2C)c(C)c1C	20.6µM*	-3.7%	-5.3%	i	?	?
COc1ccc(C(=O)Nc2ccc(C)cn2)cc1S(=O)(=O)N1CCCc2ccccc21	?	-7.7%	-23.3%	i	i	?
CCOc1ccccc1NC(=O)CN(CCc1ccccc1)S(=O)(=O)c1ccc(C)cc1	16.4µM*	nt	nt	i	i	?
CN(C)c1ccc(C=Nc2ccc(/C=C3\C=Cc4ccccc43)cc2)cc1	?	nt	nt	i	i	-28.6%
CCOC(Cn1c(-c2ccc(OC)cc2)nc2ccccc21)OCC	16.4µM*	-3.9%	-13.0%	i	i	23.1µM*
CCc1cc(C(=O)N2CCc3c([nH]c4ccccc34)C2c2ccc(OC)cc2F)no1 (stereo unspecified)	23.1µM*	?	-29.8%	5.8µM*	?	?
COc1cccc(N2CCN(C(=O)c3ccc(CS(=O)c4ccccc4Cl)o3)CC2)c1 (stereo unspecified)	0.0052µM*	?	0.0082µM*	0.0082µM*	i	0.0291µM*
COc1ccc(-c2noc(C3CCCN(C(=O)c4c(F)cccc4F)C3)n2)cc1OC (stereo unspecified)	?	3.2%	3.2%	i	i	?
CC(=O)Nc1ccc(C(=O)N2CCCCC2c2cc(C(=O)NC(C)C)no2)cc1 (stereo unspecified)	4.7%	15.5%	12.1%	i	i	-0.7%
COc1ccc(CCNC(=O)c2cc(-c3ccccc3)c(N3CCOCC3)s2)cc1OC	16.4µM*	-23.7%	-21.6%	i	?	20.6µM*
Cc1ccc(SCC(=O)OCC(=O)NCCNC(=O)COC(=O)CSc2ccc(C)c(C)c2)cc1C	-9.8%	2.3%	2.6%	0.0052µM*	i	-5.3%
Cc1ccc(C)c(S(=O)(=O)N2CCN(C(=O)CCCc3c[nH]c4ccccc34)CC2)c1	23.1µM*	0.3%	-22.5%	i	?	?
CCc1cc(C(=O)N(C)CC(=O)N(CC(C)C)c2c(N)n(CC(C)C)c(=O)[nH]c2=O)sc1C	1.8%	-0.4%	9.5%	i	i	0.6%
CCCN(CCC)CCCNC(=O)c1cc2c(=O)n(C)c3ccccc3c2s1	18.4µM*	nt	nt	i	i	?
CC[C@]1(C(=O)OC)[C@H]2C(=O)N(C)C(=O)[C@H]2[C@H]2CN=C(SCc3ccc(C(=O)OC)cc3)N21	-27.9%	1.1%	8.0%	i	i	?
O=C(N/N=C/c1ccc(O)cc1O)C(=O)N/N=C/c1ccc(O)cc1O	?	?	?	?	i	?
O=C(NCCc1ccccc1)c1cc(-c2ccccc2)c(N2CCOCC2)s1	16.4µM*	0.4%	-11.0%	i	i	?
O=C(c1ccccc1)C1CN(Cc2ccccc2)CCC1(O)c1ccccc1 (stereo unspecified)	11.6µM*	-23.6%	-27.3%	i	i	7.31µM*
C=CCNc1nc(Nc2ccc(-c3nc4ccccc4o3)cc2)nc(N2CCOCC2)n1	25.9µM*	?	?	i	i	29.1µM*

Compound activity deposited in PubChem BioAssay by National Center for Advancing Translational Sciences (NCATS).
